Source: PubChem BioAssay
ERK EGF inh – inhibitors of EGF-stimulated ERK signaling pathway; Potency, µM (titrated, usually from 11.5 µM), inactives show at the highest dose activity change, negative = inhibition, actives largely listed as inhibitors; HEK293-V1b, EGF-stimulated phospho-ERK AlphaScreen; 130,000 tested, 0.41% active; AID 1454;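 further: potency means the concentration at half of the fitted maximal effect; plate controls were stimulated vehicle wells for no effect and unstimulated vehicle basal for full effect; nearly all actives have a fitted effect of over 55% in size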
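Stably V1b-transfected HEK293 cells; 30 min compound, then EGF 25 nM final for 5 min at 37C; 10 min lysis; phospho-ERK by AlphaScreen after 5 hr beads at room temperature.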
GLA inh pH 4.5 – alpha-galactosidase A (human) inhibition, pH 4.5 | P06280 | purified enzyme, 4-MU-alpha-Gal fluorescence, pH 4.5 | activity change, negative = inhibition, % at 105 µM | 230,000 tested, under 10 active;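 further: 0% = full activity with enzyme and -100% = basal without enzyme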
Target sequence (P06280 whole entry, looked up): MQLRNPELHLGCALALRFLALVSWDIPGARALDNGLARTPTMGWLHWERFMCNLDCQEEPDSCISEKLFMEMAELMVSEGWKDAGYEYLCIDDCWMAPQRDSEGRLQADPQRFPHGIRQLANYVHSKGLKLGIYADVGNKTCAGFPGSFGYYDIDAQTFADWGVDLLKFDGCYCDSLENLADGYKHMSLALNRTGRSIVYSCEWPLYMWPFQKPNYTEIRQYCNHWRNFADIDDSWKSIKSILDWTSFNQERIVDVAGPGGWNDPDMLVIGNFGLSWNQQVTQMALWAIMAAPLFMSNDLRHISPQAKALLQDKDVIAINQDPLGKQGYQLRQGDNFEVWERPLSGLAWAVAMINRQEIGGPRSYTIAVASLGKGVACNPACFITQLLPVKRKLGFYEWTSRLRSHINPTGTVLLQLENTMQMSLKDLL
HTT ATP protect – Huntington cell model cytoprotection by ATP luminescence; Potency, µM (titrated, usually from 56.4 µM), for inactives: cytoprotection (ATP increase), hits mostly activators; 230,000 tested, 0.14% active; AID 1471; PC12 HTT-Q103 induced, cytoprotection, ATP luminescence, 40 h; further: potency means the concentration at half of the fitted maximal effect; % of control where 0% means no effect; nearly all actives have a fitted effect of over 45% in size
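ATP quantification (ATPlite) reports survival of PC12 cells in which tebufenozide, 100 nM final, switches on Htt exon 1 with 103 glutamines linked to GFP; compounds are titrated.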
HTT aggregate – mutant huntingtin aggregation inhibition. PC12 HttQ103-GFP aggregates, Acumen cytometry, 40 h. Potency, µM (doses to about 46.1 µM), for the others: at the highest dose activity change, negative = inhibition, most hits filed as inhibitors. 220,000 tested, 1.1% active. AID 1688; further: potency means the concentration at half of the fitted maximal effect; on the % scale 0 is the no-effect control and ±100 the full control effect; nearly all actives have a fitted effect of over 60% in size
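Huntingtin Q103 exon 1–GFP aggregates in induced PC12 cells (100 nM tebufenozide) were quantified by cytometry from lysates, with compounds dosed in titration.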
aGal spleen mod – alpha-galactosidase A (human) modulation; 240,000 tested, 0.008% active; P06280; AID 2107; Potency, µM (top dose mostly 80 µM), without a hit: at the highest dose activity change, negative = inhibition, most hits filed as inhibitors; human spleen homogenate, 4MU-alpha-Gal fluorescence, 40 min;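 further: potency means the concentration at half of the fitted maximal effect; 0% = enzyme with vehicle and -100% = no enzyme basal signal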
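Human spleen homogenate (1 ug) as enzyme source, 4-methylumbelliferyl-alpha-D-galactopyranoside 1 mM final, citrate/phosphate pH 5.0 with 0.01% Tween-20. Compounds 40 min at 37C, NaOH/glycine stop; fluorescence Ex 365/Em 440, Hill-fit AC50.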
* = called active by the depositor; ? = inconclusive; · = no result given; [ ] = remark or other dose. An excerpt weighted towards active compounds, which were near 1.2% of everything screened. The call rests on the fitted dose curve; in most records, active means well fitted curve in the direction sought with a large enough effect; inconclusive means small, poorly fitted or top-dose-only effect, or another doubt; inactive means no such curve, though single readings can be large; an effect the other way counts as inactive or inconclusive.

SMILES	ERK EGF inh	GLA inh pH 4.5	HTT ATP protect	HTT aggregate	aGal spleen mod
Cc1ccccc1Nc1nnc(SCc2cc([N+](=O)[O-])cc3c2OCOC3)s1	·	-5.5	-28.0%	17.8µM*	1.5%
COC(CNC(=O)c1ccc(N2CCc3ccccc32)c([N+](=O)[O-])c1)OC	?	-4.0	15.5%[10 µM]	11.2µM*	-3.7%
COC(=O)/C=C/c1cc(O)ccc1O	·	·	-81.6%	·	-22.8%
C/C(Cl)=C\Cn1c(NCCc2ccccc2)nc2c1c(=O)n(C)c(=O)n2C	·	2.2	-64.4%	4.47µM*	-12.3%
C#CCOc1ccc(C(=O)N(C)c2ccccc2I)cc1	·	·	·	·	3.6%
COc1ccc(C2C3C=CCC(C)C3C(=O)N2Cc2ccccc2)cc1Cl (centres undefined)	·	·	·	·	-6.3%
O=C(c1cnc(N2CCN(c3ccccn3)CC2)c2ccccc12)N1CCN(c2cccc(Cl)c2)CC1	9.9%	9.1	-70.8%	7.94µM*	6.4%
c1ccc2c(c1)OCC(c1csc3ncnc(N4CCCC4)c13)O2 (centres undefined)	·	-1.2	-9.3%	17.8µM*	3.6%
CC(C)CN1CCC2(CC1)CCN(C(=O)c1cc(C(F)(F)F)cc(C(F)(F)F)c1)CC2	0.6%	·	-13.2%	·	-14.6%
CCCCCCCCCCCCCCCC[n+]1ccc(/C=N/O)cc1	?	-19.9	-35.9%[10 µM]	8.91µM*	3.6%
CCCCCCCCCCCC[n+]1ccc2ccccc2c1	·	·	-97.5%	7.08µM*	·
O=C(c1cccc(F)c1)N1CCC2(CCN(Cc3ccncc3)CC2)CC1	12.7%	·	10.4%	·	-3.0%
CCOC(=O)c1ccc(-n2c(O)c(/C=N/NC(=O)C3COc4ccccc4O3)c3ccccc3c2=O)cc1 (centres undefined)	1.5%	-10.2	7.4%[1.9 µM]	17.8µM*	-5.9%
O=[N+]([O-])c1ccc(N/N=C2\CC3CC=CC23)c([N+](=O)[O-])c1 (centres undefined)	14.1µM*	-8.2	-20.6%	?	-3.4%
Cc1cccc(CNc2nc(-c3cccnc3)nc3ccccc23)c1	31.6µM*	-7.0	-24.0%	·	0.4%
CN(Cc1ccco1)c1ncnc2ccc(-c3ccccc3Cl)cc12	·	·	-100.3%	·	15.0%
Cc1ccc(CN2CCN(/N=C/c3cc(Br)cc(Br)c3O)CC2)cc1	-0.3%	0.7	4.9%[10 µM]	-3.8%	-1.7%
CC(C)n1c(SCC(=O)Nc2nc3c(s2)CCCC3)nc2c1c(=O)n(C)c(=O)n2C	?	-2.9	4.4%[10 µM]	12.6µM*	-2.1%
Oc1ccccc1C=NCc1ccccc1	·	·	-2.7%	-5.0%	·
CCN(CC)c1nc2nonc2nc1N(CC)CC	·	-8.6	16.9%	0.447µM*	-11.5%
O=C(O)c1ccccc1-c1c2cc(Br)c(=O)c(Br)c-2oc2c(Br)c(O)c(Br)cc12	·	·	-23.5%	10µM*	14.0%
O=C(NCCCN1CCOCC1)c1ccc(Br)cc1	·	-0.9	-12.2%	-6.2%	7.0%
COc1ccc(CCNC(=O)c2cc(-c3cccs3)on2)cc1OC	·	-3.0	3.55µM*	31.0%	-3.3%
O=[N+]([O-])c1cc2c(c(CSc3nnc(Nc4ccccc4)s3)c1)OCOC2	·	-0.3	21.8%	8.2%	-12.3%
CCOC(=O)Cc1cc(=O)n2[nH]c(C)c(-c3ccccc3)c2n1	·	2.8	32.1%	3.4%	3.9%
SMILES	ERK EGF inh	GLA inh pH 4.5	HTT ATP protect	HTT aggregate	aGal spleen mod
COc1ccc(SCC(c2ccccc2)N2CCN(CC(C)C)CCC2=O)cc1 (centres undefined)	·	·	·	·	7.5%
Cc1c(-c2ccccc2)oc2c(C(=O)N3CCN(c4ccc([N+](=O)[O-])cc4)CC3)cccc2c1=O	8.2%	-0.8	-25.3%[10 µM]	3.98µM*	6.6%
N#Cc1ccc(CN2CCCC3(CCN(C(=O)c4csnn4)CC3)C2)cc1	-3.7%	·	20.9%	·	3.7%
COc1ccc(Nc2c(-c3ccc(C)cc3)nc3cnccn23)cc1	-4.4%	1.4	-52.9%	-1.5%	-4.0%
OCCCc1nc2n(n1)C(c1cccs1)C=C(c1ccc(Br)cc1)N2 (centres undefined)	·	5.2	-27.7%[10 µM]	11.2µM*	9.6%
CCn1cc(C(=O)NCc2ccco2)c(=O)c2cc(S(=O)(=O)N3CCCCCC3)ccc21	·	-12.4	-95.0%[10 µM]	12.6µM*	2.8%
